This is a sample that favours compounds with a hit; in the whole collection about 19% have one here.
HT1080NT lethal: qHTS for induction of synthetic lethality in tumor cells producing 2HG: qHTS for the HT-1080-NT fibrosarcoma cell line | HT-1080-NT fibrosarcoma viability, CellTiter-Glo ATP luminescence, 48 h | Potency, µM (highest dose often 46.1 µM), for the others: top-dose activity, negative = less viability, actives largely listed as cytotoxic | actives 1.6% (n = 360,000) | AID 686970, 2013;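 also: NT is the 2HG producing partner of a matched IDH1 knockdown line; potency is read from the fitted curve at half-maximal effect; 0% = DMSO-treated cells and -100% = media-only wells without cells; nearly all actives have a fitted effect of over 55% in size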
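HT-1080-NT fibrosarcoma cells (2HG-overproducing), 750 cells/well in RPMI with 5% FBS, dosed after 2 h and incubated 48 h at 37C. CellTiter-Glo luminescence normalized to DMSO and no-cell wells; concentration-response curves fitted and classed.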
HT1080 IDH1KD tx: qHTS for induction of synthetic lethality in tumor cells producing 2HG: qHTS for the HT-1080-IDH1KD cell line; HT-1080 IDH1 knockdown viability, ATP luminescence, 48 h; Potency, µM (doses to about 46.1 µM), for inactives: at the top dose activity, negative = toxicity, usual class: cytotoxic; actives 2% (n = 360,000);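 also: potency is read from the fitted curve at half-maximal effect; 0% = DMSO wells and -100% = cell-free medium wells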
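After a 2 h attachment period, IDH1KD HT-1080 cells took pin-transferred compound for 48 h at 37 °C; ATP-based luminescence after 10 min room-temperature reagent incubation reported viability.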
TDP1 cell noCPT: qHTS for Inhibitors of human tyrosyl-DNA phosphodiesterase 1 (TDP1): qHTS in cells in absence of CPT; DT40 Tdp1-/- hTDP1 cells, no CPT, ATP luminescence, 48 h; Potency, µM (series often up to 46.2 µM), inactives show top-dose activity change, negative = growth inhibition, hits mostly inhibitors; actives 15% (n = 420,000); AID 686978, 2013; also: potency is read from the fitted curve at half-maximal effect; nearly all actives have a fitted effect of over 55% in size
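Stably hTDP1-transfected Tdp1-null chicken DT40 cells were treated with library compounds minus camptothecin and grown for at least 48 hr at 37 °C, after which cellular ATP was quantified by luminescence.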
TDP1 cell CPT: qHTS for Inhibitors of human tyrosyl-DNA phosphodiesterase 1 (TDP1): qHTS in cells in presence of CPT; AID 686979, 2013; actives 12% (n = 420,000); Potency, µM (top dose mostly 46.2 µM), without a hit: at the highest dose activity change, negative = growth inhibition, usual class: inhibitors; chicken DT40 Tdp1-/-;hTDP1 cells + 20 nM CPT, ATP luminescence, 48 h; also: potency is read from the fitted curve at half-maximal effect; nearly all actives have a fitted effect of over 55% in size
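Chicken DT40 Tdp1-/- cells stably complemented with human TDP1 were seeded at 400 cells/well in medium containing 20 nM camptothecin, exposed to pin-transferred compounds, and grown at 37 °C for at least 48 hr. Viability was read as ATP luminescence.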
IL-1B inflam inh: qHTS for Inhibitors of Inflammasome Signaling: IL-1-beta AlphaLISA Primary Screen; THP-1 LPS/ATP IL-1B secretion, AlphaLISA, 16 h; hits give low values; activity change, % at 57.5 µM; actives 4.7% (n = 360,000); AID 743279, 2014; in the data active = activity change below about -50%; inconclusive = mostly about -30% to -49%
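Secreted IL-1B measured by AlphaLISA bead assay after 16 h compound exposure of THP-1 cells; compounds (final up to 57.5 uM) added 1 h before LPS (250 ng/mL) and ATP (1.25 mM) stimulation; lower signal means less secretion.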
* hit, by the source's call; ? = inconclusive; . = no result shown; [ ] = dose if it differs, or a comment. Unless noted, calls follow the shape of the dose curve; as a rule, active = well fitted curve in the direction sought with a large enough effect; inconclusive = small, poorly fitted or top-dose-only effect, or another doubt; inactive = no such curve, though single readings can be large; an effect the other way counts as inactive or inconclusive. Unless noted, % is scaled to controls: 0 for no effect and ±100 for the full control effect.

SMILES	HT1080NT lethal	HT1080 IDH1KD tx	TDP1 cell noCPT	TDP1 cell CPT	IL-1B inflam inh
O=C(NCc1ccc(Cl)cc1)C1CCCN(c2ncnc3onc(-c4ccc(F)cc4)c23)C1 (stereo unspecified)	.	.	23µM*	21µM*	.
COc1ccc(CCn2c(-c3ccco3)nc3nc4ccccc4nc32)cc1	5%	-1%	10µM*	16µM*	-22
C=CCN1C(=O)c2ccc(C(=O)NCCc3ccc(OC)c(OC)c3)cc2C1=O	0%	-1%	-1%	6%	-3
Cc1c(O)nc2ccccn2c1=O	12%	5%	-9%	-27%	-65*
CN(C)c1ccc(C=c2c3ccccc3n3c2c2c([n+]3C)CCCC2)cc1	?	6.5µM*	0.33µM*	0.41µM*	-111*
COc1ccccc1CNc1nc(NCc2ccc(C)cc2C)c2sccc2n1	?	?	9.2µM*	4.6µM*	-80*
Cc1cccc(CNc2nc(-c3ccccc3CN(C)C)nc3ccccc23)c1	.	.	5.2µM*	13µM*	.
COc1ccc(CN(C(=O)c2ccc(OCC(C)C)cc2)C2CCS(=O)(=O)C2)cc1 (stereo unspecified)	.	.	?	12µM*	.
COc1ccc(NC(=O)N2CCN(c3ccc([N+](=O)[O-])cc3)CC2)cc1OC	-15%	-1%	18µM*	?	?
COc1ccc(Cc2c(C(C)(C)C)nc3ccc(Cl)cn23)c(C)c1	?	?	?	?	19
OCCC1CN(Cc2ccc3nsnc3c2)CCN1CCc1ccccc1 (stereo unspecified)	22%	-2%	?	6%	-3
Cn1c(=O)c2c(ncn2CC2OCCO2)n(C)c1=O	.	.	-14%	9%	10
COc1ccccc1Cc1c(C(C)(C)C)nc2ccc(C)cn12	?	?	9.2µM*	0.65µM*	6
Cc1cccnc1NC(=O)Cn1nc(-c2ccccc2)oc1=S	-11%	-7%	?	-30%	48
CC(=O)c1ccc(N2CCN(C(=O)COc3ccc4c(c3)CCC4)CC2)cc1	-1%	3%	-28%	?	12
Cc1c(/C=N/NC(=O)COc2ccccc2[N+](=O)[O-])c2ccccc2n1C	-24%	-29%	?	?	45
Cc1ccc2nc(-c3ccncc3)c(NC3CCCCC3)n2c1	14%	12%	?	23µM*	17
CCOC(=O)C1CCN(c2ncnc3c(C)csc23)CC1	-6%	-7%	13µM*	?	-6
O=C(c1ccccc1)[C@@H]1O[C@H]1c1ccc(-c2ccccc2)cc1	.	.	4.2µM*	4.2µM*	.
Cc1ccccc1Cn1c(=O)n(CCCCC(=O)NCc2ccc3c(c2)OCO3)c(=O)c2ccccc21	.	.	?	23µM*	.
CCc1ccc(-c2cc(C)no2)cc1S(=O)(=O)NCc1ccc(OC)cc1	.	.	1µM*	0.92µM*	.
COc1cc(OC)c(Nc2ncnc3onc(-c4cccc(Cl)c4)c23)cc1Cl	.	.	-1%	9%	.
COc1ccc2c(CNCc3ccc(C)o3)c(C(=O)O)n(Cc3ccccc3)c2c1	.	.	?	-27%	.
COc1ccccc1NC(=S)N1CCC(NC(=O)c2ccco2)CC1	17%	11%	2%	-1%	-12
Cc1cc(Nc2cccc(F)c2)nc(NCc2ccccc2)n1	?	?	5.8µM*	4.1µM*	-102*
SMILES	HT1080NT lethal	HT1080 IDH1KD tx	TDP1 cell noCPT	TDP1 cell CPT	IL-1B inflam inh
COC(=O)c1[nH]c2cccc(OC)c2c1NC(=O)CN1CCN(c2cccc(OC)c2)C(C)C1 (stereo unspecified)	-27%	-17%	15µM*	?	-1
Cc1c(Cc2ccccc2)c(=O)oc2cc(OCC(=O)c3ccccc3)ccc12	22%	27%	?	-30%	14
COc1ccc(-c2nc3c(C#N)c[nH]n3c2NC2CCCCC2)cc1	.	.	16µM*	16µM*	.
Cc1ccc(/C=C2/SC(=S)N(CCC(=O)N3CCOCC3)C2=O)cc1	0%	3%	16µM*	12µM*	0
COc1cccc(NC(=S)N2C3CCCC2CC(NC(=O)C2CC2)C3)c1 (stereo unspecified)	9%	8%	-8%	-5%	10
COc1ccc(-c2csc(/C(C#N)=C\c3ccc(O)c([N+](=O)[O-])c3)n2)cc1OC	1%	?	?	?	11
Clc1ccc2[nH]c3c(N4CCC5(CC4)OCCO5)ncnc3c2c1	16µM*	8.2µM*	18µM*	23µM*	?
O=C(O)C(Cc1ccccc1)N1C(=O)C=CC1=O (stereo unspecified)	9%	16%	-6%	-1%	-8
CCOc1cc(/C=C/C(=O)c2ccc(C)cc2)ccc1OCC(=O)N(C)C	-25%	?	21µM*	18µM*	-105*
O=C(Nc1cccc(C(F)(F)F)c1)N1CCN(C(=O)Nc2cccc(C(F)(F)F)c2)CC1	-2%	-11%	-9%	-10%	39
CN[C@@H]1[C@@H](O)[C@@H](O[C@@H]2[C@@H](O)[C@H](OC3OC(CN)=CCC3N)[C@@H](N)C[C@H]2N)OC[C@]1(C)O (stereo partly specified)	.	.	-10%[21.1 µM]	-12%[21.1 µM]	.
Cc1cc(NC(=O)c2c(F)cccc2Cl)n(-c2nc3ccccc3[nH]2)n1	?	?	23µM*	?	0
COc1ccc(S(=O)(=O)N2CCN(C(=O)NCc3ccc(OC)c(OC)c3)CC2)cc1	-7%	-10%	-12%	-23%	1
COc1ccc(CN2C[C@@H](CO)O[C@@H](n3cnc4c(N(C)C)ncnc43)C2)cc1	17%	1%	-20%	-1%	2
Cc1cc(-n2c(C)cc(C(=O)CSc3nnnn3-c3ccc(Cl)cc3)c2C)no1	-25%	7%	7.3µM*	?	-1
CC(C)CC(c1nnnn1CC1CCCO1)N1CCN(c2cccc(Cl)c2)CC1 (stereo unspecified)	2%	0%	16µM*	26µM*	-4
COc1ccc(CNc2oc(COc3ccc(Cl)cc3)nc2C#N)cc1	-4%	-18%	?	?	-21
CCOc1ccc(NC(=O)CSc2oc(-c3ccc(F)cc3)nc2S(=O)(=O)c2ccc(C)cc2)cc1	.	.	6.5µM*	5.8µM*	.
C[C@@H](C(=O)Nc1cccc(S(=O)(=O)N2CCOCC2)c1)N1C(=O)C2CC=CCC2C1=O (stereo partly specified)	1%	0%	-20%	7%	29

Source: PubChem (National Center for Advancing Translational Sciences (NCATS))
